Measured values published in PubChem BioAssay (NCI).
About 79,000 compounds went through this panel and 15% of them were active in at least one assay; those are over-represented in the sample as a whole. Rule as the data show it: active = growth inhibition above about 70%; inactive = the rest.

Columns and labels:
[1] = NCI Yeast Anticancer Drug Screen. Data for the rad50 strain (AID 155);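 also: 0% = growth of vehicle-only cultures of the same strain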; settings: S. cerevisiae rad50 strain growth inhibition; at 50.0 µM; stronger effect = higher value
How it was run: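 Growth of the mutant yeast was measured after compound exposure and referenced to vehicle-treated cultures.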

[2] = NCI Yeast Anticancer Drug Screen. Data for the mec2-1 strain (AID 157); settings: S. cerevisiae mec2-1 strain, at 50.0 µM, stronger effect = higher value
How it was run: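 Mutant yeast (mec2-1) grown with compound; growth inhibition relative to vehicle control reported.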

[3] = NCI Yeast Anticancer Drug Screen. Data for the sgs1 mgt1 strain (AID 161);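 also: 0% = growth of cultures given vehicle only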; settings: S. cerevisiae sgs1 mgt1 strain, at 50.0 µM, stronger effect = higher value
How it was run: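 Yeast cells carrying a defined DNA-repair defect were exposed to test compounds. Growth inhibition was measured relative to vehicle-treated controls.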

[4] = NCI Yeast Anticancer Drug Screen. Data for the cln2 rad14 strain (AID 165);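 also: 0% = growth equal to vehicle treated cultures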; settings: S. cerevisiae cln2 rad14 strain, at 50.0 µM, stronger effect = higher value
How it was run: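 Readout is yeast growth inhibition versus vehicle-treated controls, using a strain with cln2 and rad14 alterations exposed to compound.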

[5] = NCI Yeast Anticancer Drug Screen. Data for the bub3 strain (AID 167); settings: S. cerevisiae bub3 mutant strain, at 50.0 µM, stronger effect = higher value
How it was run: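 Whole-cell yeast assay. The mutant strain was incubated with compounds, and growth inhibition was determined by comparison with vehicle-treated cells.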

[6] = NCI Yeast Anticancer Drug Screen. Data for the mlh1 rad18 strain (AID 175); settings: S. cerevisiae mlh1 rad18 strain growth inhibition; at 50.0 µM; stronger effect = higher value
How it was run: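 Genetically defined yeast (DNA repair-deficient) exposed to compounds; growth inhibition determined relative to vehicle.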

Measured: growth inhibition

Cn1c(=O)oc2cc([N+](=O)[O-])c(Cl)cc21
inactive: [1] -2.9% | [2] 4.25% | [3] -0.85% | [4] -1.35% | [5] -6.6% | [6] 6.75%

COc1ccc(/C=N/SC(c2ccccc2)(c2ccccc2)c2ccccc2)cc1
inactive: [1] 28.6% | [2] 6% | [3] 13.2% | [4] 13.4% | [5] 0.2% | [6] -4.4%

C(CCC[Si]12OCCN(CCO1)CCO2)CC[Si]12OCCN(CCO1)CCO2
inactive: [1] 6% | [2] -1.8% | [3] 20.1% | [4] 11.9% | [5] -1.45% | [6] 1.1%

COC1OC(C(=O)O)C(O)C(O)C1O (centres undefined)
inactive: [1] 6.75% | [2] -21.1% | [3] -2.6% | [4] -4% | [5] -17.6% | [6] 8.3%

Cc1ccc(N2C(=O)ON(c3ccccc3)C2c2ccccc2)cc1 (centres undefined)
inactive: [1] 3.6% | [2] -5.8% | [3] -4.45% | [4] 5.9% | [5] 12.4% | [6] -15.9%

CCOC(=O)c1cnc2cc3c(cc2c1Nc1ccc2c(c1)OCO2)OCO3
inactive: [1] 12.4% | [2] 13.3% | [3] 6.85% | [4] 3.6% | [5] 0% | [6] 20%

COc1ccc(C(=O)C(c2ccc(OC)cc2)C2(O)C(=O)Nc3ccc([N+](=O)[O-])cc32)cc1 (centres undefined)
inactive: [1] -7.65% | [2] 1.95% | [3] 6.2% | [4] 18.5% | [5] 5.65% | [6] 1.4%

O=[N+]([O-])c1ccc(Cl)c2cccnc12
inactive: [1] 27.2% | [2] -7.65% | [3] -0.15% | [4] 7.3% | [5] 0.45% | [6] 50.4%

O=C(O)CCC(=O)CCc1ccccc1C(=O)O
inactive: [1] 12.3% | [2] -15.8% | [3] 4.3% | [4] -38.1% | [5] -23.1% | [6] 7.85%

CSC(SC)C(OC(C)=O)C(OC(C)=O)C(OC(C)=O)C(COC(C)=O)OC(C)=O (centres undefined)
inactive: [1] -11.7% | [2] 11.4% | [3] 3.15% | [4] -30.9% | [5] 2.3% | [6] 3.85%

Cc1ccc(S(=O)(=O)OCC2OC(C)(C)OC2COS(=O)(=O)c2ccc(C)cc2)cc1 (centres undefined)
inactive: [1] 25% | [2] -5.65% | [3] 6.7% | [4] -38.6% | [5] 6.2% | [6] 10.3%

CCCCc1nc(CCCC)nc(CCCC)n1
inactive: [1] -6.75% | [2] -14.2% | [3] -12.8% | [4] -2.45% | [5] -2.8% | [6] 1.15%

Cc1cc(C)n(-c2ccnc(-n3nc(C)cc3C)n2)n1
inactive: [1] 22% | [2] 23.9% | [3] 33.9% | [4] 7.7% | [5] 21.6% | [6] 40.3%

COCCN(CCOC)C(=O)Nc1cccc(Cl)c1
inactive: [1] 30.4% | [2] 6.3% | [3] 15.9% | [4] 8.35% | [5] 5.45% | [6] 10.2%

C=CCN1C2Cc3cc(OC)c(OC)cc3C1Cc1cc(OC)c(OC)cc12
inactive: [1] 0.15% | [2] -19.2% | [3] -23.6% | [4] -6.45% | [5] -16.2% | [6] -10.3%

COc1ccc(/C=C2\N=C(c3ccc(Cl)cc3)OC2=O)cc1Br
inactive: [1] 10.2% | [2] -2.15% | [3] 21.5% | [4] 5% | [5] 12.8% | [6] 17.3%

COC(=O)NCC(OC(=O)c1cc2c(cc1I)OCO2)C1=CCCCC1 (centres undefined)
inactive: [1] 54.5% | [2] 30.1% | [3] 37.6% | [4] 29.2% | [5] 48.8% | [6] 28.8%

CC(=O)CCC(=O)OCc1ccccc1
inactive: [1] 35.1% | [2] 7.75% | [3] 1.3% | [4] 10.3% | [5] -3% | [6] 4.2%

CCOC1OC(C(O)CO)C(O)C(O)C1O (centres undefined)
inactive: [1] 4.6% | [2] -8.7% | [3] -1.9% | [4] -56.4% | [5] -7.9% | [6] -0.6%
